Laboratory results as given in the supplement of paper PMC10127200.
Where a name gives a salt, the structure may show the parent alone.

Key:
Assay in all cases: Euclidean distance of Cell Painting phenotypic profile (signed KS, 77 features) to DMSO centroid (dimensionless distance); 5 or 10 uM (library dependent); higher = stronger phenotypic change vs DMSO (phenoactivity)
Settings in all cases: 48 h
786-O = test system: 786-O
How it was run: (§1)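 Phenoactivity is computed as Euclidean distance to the median vehicle profile. The profiles, drawn from 77 Harmony features scored as signed Kolmogorov-Smirnov statistics versus same-plate vehicle wells, were corrected for plate position, correlation-weighted and replicate-averaged at the top dose. Stained cells were imaged confocally at 20X (9 fields/well) after 48 h with library compounds at 10 or 5 uM, 0.1% DMSO final, in five cancer lines and a healthy fibroblast line.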

A549 = test system: A549
How it was run: as §1

DU145 = test system: DU145
How it was run: as §1

FB = test system: FB
How it was run: as §1

HEPG2 = test system: HEPG2
How it was run: as §1

OVCAR4 = test system: OVCAR4
How it was run: as §1

SMILES	Euclidean distance (786-O)	Euclidean distance (A549)	Euclidean distance (DU145)	Euclidean distance (FB)	Euclidean distance (HEPG2)	Euclidean distance (OVCAR4)
COC(=O)Nc1nc2cc([S+]([O-])c3ccccc3)ccc2[nH]1 (configuration not stated) [Oxfendazole]	1.09	0.692	1.08	0.801	1.42	1.12
NC(=O)c1cccnc1 [Nicotinamide (Vitamin B3)]	0.857	0.597	2.86	0.938	0.669	1.28
CC(c1cc2ccccc2s1)N(O)C(N)=O (configuration not stated) [Zileuton]	1.8	0.949	0.621	1.2	1.12	1.11
N#Cc1ccc2[nH]cc(CCCCN3CCN(c4ccc5oc(C(N)=O)cc5c4)CC3)c2c1 [Vilazodone HCl]	2.53	2.23	1.66	1.66	2.24	1.77
NC(=O)NCCC[C@H](N)C(=O)O [L-Citrulline]	1.08	0.895	1.37	0.916	1.27	0.761
CCOCCn1c(C2CCN(CCc3ccc(C(C)(C)C(=O)O)cc3)CC2)nc2ccccc21 [Bilastine]	1.25	1.12	1.37	0.933	0.505	0.894
COc1ccc(-c2cc(=O)c3c(OC)c(OC)c(OC)c(OC)c3o2)cc1 [Tangeretin]	0.981	1.05	1.17	0.742	0.656	1.06
N#CCCCSC(=N)N [Kevetrin hydrochloride]	1.5	0.842	1.04	0.849	0.473	0.902
CCc1cc(C(N)=S)ccn1 [Ethionamide]	1.19	0.608	1.03	0.853	2.13	1.4
CC(C)(C)NC(=O)N[C@H](C(=O)N1C[C@H]2[C@@H]([C@H]1C(=O)NC(CC1CCC1)C(=O)C(N)=O)C2(C)C)C(C)(C)C (some centres not stated) [Boceprevir]	1.48	0.973	1.59	1.13	0.545	1.45
Fc1cc(-c2cccc3ncc(-c4cnn(C5CCNCC5)c4)nc23)cc(F)c1CN1CCOCC1	2.09	3.31	2.11	3.84	2.39	1.28
CC(=C(CCOC(=O)C(C)C)SSC(CCOC(=O)C(C)C)=C(C)N(C=O)Cc1cnc(C)nc1N)N(C=O)Cc1cnc(C)nc1N (stereo in doubt) [Sulbutiamine]	1.35	0.871	0.854	1.12	0.637	1.49
S=P(N1CC1)(N1CC1)N1CC1 [Thiotepa]	2.52	3.76	2.03	2.35	2.68	3.07
CS(=O)(=O)N1CCc2c(-c3cnc(N)nc3)nc(N3CCOCC3)nc21	1.32	2.54	0.984	2.13	0.817	2.01
CC(C)(C)NC(=O)[C@H]1CC[C@H]2[C@@H]3CC[C@H]4NC(=O)C=C[C@]4(C)[C@H]3CC[C@]12C [Finasteride]	1.26	0.717	0.682	0.871	0.391	1.18
CCCCOC(=O)c1ccc(O)cc1 [Butylparaben]	1.05	1.03	1.11	1.03	0.462	1.66
CC(C)N1CCN(c2ccc(OCC3COC(Cn4cncn4)(c4ccc(Cl)cc4Cl)O3)cc2)CC1 (configuration not stated) [Terconazole]	1.82	2.07	1.88	1.04	0.664	1.06
NC(=N\CCCCCC/N=C(N)/N=C(\N)Nc1ccc(Cl)cc1)/N=C(\N)Nc1ccc(Cl)cc1 [Chlorhexidine diacetate]	2.69	4.3	3.46	2.04	3.03	3.25
Cc1cnc(C(=O)NCCc2ccc(S(=O)(=O)NC(=O)NC3CCCCC3)cc2)cn1 [Glipizide]	1.39	1.31	0.684	1.1	1.74	1.36
COc1ccnc(C[S+]([O-])c2nc3cc(-n4cccc4)ccc3[nH]2)c1C (configuration not stated) [Ilaprazole sodium]	1.23	0.928	0.81	0.764	0.518	1.26
COc1cc(Nc2ncc(F)c(Nc3ccc4c(n3)N(COP(=O)(O)O)C(=O)C(C)(C)O4)n2)cc(OC)c1OC [R788 (Fostamatinib) Disodium]	1.37	2.39	2.15	3.19	0.696	2.19

SMILES	Euclidean distance (786-O)	Euclidean distance (A549)	Euclidean distance (DU145)	Euclidean distance (FB)	Euclidean distance (HEPG2)	Euclidean distance (OVCAR4)
COc1cccc2c1C(=O)c1c(O)c3c(c(O)c1C2=O)C[C@@](O)(C(=O)CO)C[C@@H]3O[C@H]1C[C@H](N)[C@@H](O)[C@H](C)O1 [Epirubicin HCl]	3.54	4.33	3.92	5.12	4.78	4.83
Nc1ccn([C@@H]2O[C@H](CO)[C@@H](O)[C@@H]2O)c(=O)n1 [Cytarabine hydrochloride]	3.21	3.25	2.45	2.97	2.73	3.43
CC(=O)S[C@@H]1CC2=CC(=O)CC[C@]2(C)[C@H]2CC[C@@]3(C)[C@@H](CC[C@@]34CCC(=O)O4)[C@H]12 [Spironolactone]	0.955	0.839	1.3	1.04	0.705	0.776
CCNC(=O)CCC/C=C\C[C@@H]1[C@@H](/C=C/[C@@H](O)CCc2ccccc2)[C@H](O)C[C@@H]1O [Bimatoprost]	1.63	1.42	0.906	1.4	0.869	1.27
CC(C)(C)C(=O)Oc1ccc(S(=O)(=O)Nc2ccccc2C(=O)NCC(=O)O)cc1 [Sivelestat (ONO-5046)]	0.847	0.693	0.861	1.16	0.614	0.797
C=C[C@@H]1C[C@]1(NC(=O)[C@@H]1C[C@@H]2CN1C(=O)[C@H](C(C)(C)C)NC(=O)O[C@@H]1C[C@H]1CCCCCc1nc3ccc(OC)cc3nc1O2)C(=O)NS(=O)(=O)C1CC1 [Grazoprevir]	1.16	1.31	1.33	1.88	0.937	1.22
C[C@@H](Nc1cc(F)cc(F)c1)c1cc(C(=O)N(C)C)cc2c(=O)cc(N3CCOCC3)oc12	2.04	1.94	1.72	2.79	0.984	2.9
CCS(=O)(=O)Nc1ccc2c(c1)/C(=C(/Nc1ccc(CN3CCCCC3)cc1)c1ccccc1)C(=O)N2 [Hesperadin]	3.36	3.8	2.47	3.41	2.69	3.25
C/C=C\c1ccc(OC)cc1 [cis-Anethole]	0.571	0.784	0.864	0.765	0.671	1.2
CC(=O)[C@H]1CC[C@H]2[C@@H]3C=CC4=CC(=O)CC[C@@]4(C)[C@@H]3CC[C@]12C [Dydrogesterone]	0.672	0.859	0.732	1.15	1.01	0.899
O=C(O)CNC(=O)c1ncc(-c2cccc(Cl)c2)cc1O [Vadadustat]	1.08	1.97	2.71	1.67	0.8	2.35
CCCCCC(=O)O[C@]1(C(C)=O)CC[C@H]2[C@@H]3CCC4=CC(=O)CC[C@]4(C)[C@H]3CC[C@@]21C [Hydroxyprogesterone caproate]	0.774	1.41	2.27	1.18	0.603	0.921
Cc1cccc(-c2[nH]c(C(C)(C)C)nc2-c2ccc3nccnc3c2)n1	1.56	1.18	0.741	0.884	1.48	0.948
CNC(=O)c1cnn(-c2nc(N)c3ncn([C@@H]4O[C@H](CO)[C@@H](O)[C@H]4O)c3n2)c1 [Regadenoson]	0.517	0.628	0.867	1.43	1.32	0.995
CCCCCCCCCCCCCCCCCCOP(=O)([O-])OC1CC[N+](C)(C)CC1 [Perifosine (KRX-0401)]	1.95	1.09	0.853	1.23	2.19	1.79
CC(C)CC(=O)Nc1n[nH]c2c1CN(C(=O)C1CCN(C)CC1)C2(C)C	3.52	3	2.9	2.96	2.82	4.04
CCOc1cc(N)c([N+](=O)[O-])cc1C(=O)NC1CCN(CC2CC=CCC2)CC1 (configuration not stated) [Cinitapride Hydrogen Tartrate]	1.33	1.05	1.38	1.21	0.924	1.57
C[N+]1(C)[C@@H]2CC[C@H]1C[C@@H](OC(=O)C(O)c1ccccc1)C2 (some centres not stated) [Homatropine Methylbromide]	0.885	1.85	1.26	1.47	0.52	0.995
O=C(NC1CCN(CCCCC2(C(=O)NCC(F)(F)F)c3ccccc3-c3ccccc32)CC1)c1ccccc1-c1ccc(C(F)(F)F)cc1 [Lomitapide Mesylate]	5.45	4.4	6.1	5.88	5.29	5.65
OC[C@H]1O[C@@H](O[C@@H]2[C@@H](CO)OC(O)(CO)[C@H]2O)[C@H](O)[C@@H](O)[C@H]1O (mixture of isomers) [Lactulose]	1.29	0.822	0.75	0.999	1.43	1.7
CC(C)C[C@H](NC(=O)[C@H](Cc1ccccc1)NC(=O)c1cnccn1)B(O)O [Bortezomib]	5.28	3.87	6.56	6.53	4.55	5.51
